We go through 7 compounds from PubChem BioAssay (Tox21).

A short description of experiment [1]: qHTS assay to identify small molecule agonists of the sonic hedgehog signaling (Shh) pathway (AID 1259368).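 Further: NIH/3T3-derived 3T3Gli1-Luc cells carrying a stable Gli1-driven firefly luciferase reporter; series mostly up to about 92 µM; nearly all actives have a fitted effect of over 15% in size.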 In short, it runs like this: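 Steps: seed 3T3 Gli1-Luc cells, incubate 4 hr at 37 C, pin-transfer compounds in DMSO alongside a positive control, incubate 24 hr, add luciferase detection reagent, wait 30 min at room temperature, read luminescence.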
(In general: In qHTS, concentration-response curves come from the screen itself.)

The nature of experiment [2]: qHTS assay to identify small molecule antagonists of the sonic hedgehog signaling (Shh) pathway (AID 1259369). Further: nearly all actives have a fitted effect of over 45% in size. Further: potency means the concentration at half of the fitted maximal effect. In short, it runs like this:
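Inhibition of Shh signalling is measured as reduced Gli1-response-element firefly luciferase output in an NIH/3T3-derived stable reporter clone stimulated with conditioned medium for 24hr.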

Experiment [3] deals with Estrogen receptor beta (Homo sapiens) (UniProt Q92731). Nature of the experiment: qHTS assay to identify small molecule agonists of the estrogen receptor beta (ER-beta) signaling pathway (AID 1259377; active means well fitted activation curve with a large enough effect in the signal ratio in the repeat runs, not every such curve was filed as active; the % refers to the signal ratio). The procedure, abridged:
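ER-beta-UAS-bla HEK293T cells in medium with 2% charcoal-stripped FBS were exposed to compounds for 16 h at 37C. Beta-lactamase reporter activity was read as fluorescence after 2 h with LiveBLAzer B/G FRET substrate at room temperature.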

Experiment [4] shares this target. Nature of the experiment: qHTS assay to identify small molecule antagonists of the estrogen receptor beta (ER-beta) signaling pathway (AID 1259378; active means well fitted inhibition curve with a large enough effect in the signal ratio in the repeat runs, not every such curve was filed as active; the % refers to the signal ratio). The procedure, abridged:
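ER-beta-UAS-bla HEK293T cells in 2% charcoal-stripped FBS medium treated with compound plus 1nM final 17-beta-estradiol for 16 hr at 37C. Beta-lactamase reporter read by FRET substrate fluorescence after 2 hours at room temperature.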

Experiment [5] is described as follows: qHTS assay to identify small molecule agonists of the androgen receptor (AR) signaling pathway in the presence of an antagonist - cell viability counter screen (AID 1259379; active means well fitted curve in the direction sought with a large enough effect in the repeat runs; an effect the other way counts as inactive or inconclusive;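 further: MDA-kb2 human breast cancer cells carrying an MMTV luciferase reporter; series mostly up to about 92 µM; nearly all actives have a fitted effect of over 25% in size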). The procedure, abridged: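 Fluorescence from CellTiter-Fluor, added after 15 hr and read 1 hr later, gave cell viability. Cells were MDA-kb2 exposed to compounds (15 concentrations) in the presence of 3.0uM nilutamide at 37C, 0% CO2.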

Experiment [6] is described as follows: qHTS assay to identify small molecule agonists of the estrogen receptor beta (ER-beta) signaling pathway - cell viability counter screen (AID 1259380; active means well fitted curve in the direction sought with a large enough effect in the repeat runs; an effect the other way counts as inactive or inconclusive; further: nearly all actives have a fitted effect of over 30% in size). In short, it runs like this:
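Same-well viability counter screen. Cells: ER-beta-UAS-bla HEK293T, plated 6 hr before compound, in 2% charcoal-stripped FBS. Compound exposure 16 hr, 37C; viability by CellTiter-Glo luminescence after 30 min at room temperature.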

The target in experiment [7] is Androgen receptor (Homo sapiens) (UniProt P10275). Nature of the experiment: qHTS assay to identify small molecule agonists of the androgen receptor (AR) signaling pathway in the presence of an antagonist (AID 1259381). Further: nearly all actives have a fitted effect of over 15% in size. In short, it runs like this: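 Cells are MDA-kb2 (human breast carcinoma, MMTV-luc, AR/GR responsive). Nilutamide is present at 3.0uM final throughout; compounds are added at 15 concentrations and incubated 16hr at 37C before ONE-Glo luminescence detection.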
Sequence of Androgen receptor (Homo sapiens) (P10275 whole entry, looked up): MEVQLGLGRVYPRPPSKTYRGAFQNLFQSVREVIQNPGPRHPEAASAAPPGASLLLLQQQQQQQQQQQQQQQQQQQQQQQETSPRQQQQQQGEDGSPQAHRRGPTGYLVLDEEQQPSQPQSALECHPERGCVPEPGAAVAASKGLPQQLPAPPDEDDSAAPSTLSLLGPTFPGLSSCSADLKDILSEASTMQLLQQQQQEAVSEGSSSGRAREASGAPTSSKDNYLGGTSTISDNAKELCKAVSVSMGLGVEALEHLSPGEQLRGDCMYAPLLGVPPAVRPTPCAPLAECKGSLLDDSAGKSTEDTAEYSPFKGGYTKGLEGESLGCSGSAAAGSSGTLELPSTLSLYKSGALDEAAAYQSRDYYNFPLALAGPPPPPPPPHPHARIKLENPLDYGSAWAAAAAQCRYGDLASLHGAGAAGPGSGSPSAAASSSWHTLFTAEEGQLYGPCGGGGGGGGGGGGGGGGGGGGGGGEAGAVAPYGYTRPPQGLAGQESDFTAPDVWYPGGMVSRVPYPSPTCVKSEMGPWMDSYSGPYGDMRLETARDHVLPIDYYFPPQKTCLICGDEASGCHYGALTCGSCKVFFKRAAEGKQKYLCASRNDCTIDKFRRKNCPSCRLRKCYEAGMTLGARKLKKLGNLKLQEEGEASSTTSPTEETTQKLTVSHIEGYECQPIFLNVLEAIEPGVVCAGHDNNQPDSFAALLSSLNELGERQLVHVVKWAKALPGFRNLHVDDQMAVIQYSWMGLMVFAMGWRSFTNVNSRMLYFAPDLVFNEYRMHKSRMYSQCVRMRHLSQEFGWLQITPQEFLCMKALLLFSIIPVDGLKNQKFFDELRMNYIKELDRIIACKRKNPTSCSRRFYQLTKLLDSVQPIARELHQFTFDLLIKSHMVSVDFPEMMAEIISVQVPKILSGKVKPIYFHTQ

Experiment [8] can be described thus: qHTS assay to identify small molecule antagonists of the estrogen receptor beta (ER-beta) signaling pathway - cell viability counter screen (AID 1259382; active means well fitted curve in the direction sought with a large enough effect in the repeat runs; an effect the other way counts as inactive or inconclusive; further: series mostly up to about 92 µM; nearly all actives have a fitted effect of over 55% in size). The procedure, abridged: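 Following a 6 hr plating period, HEK293T cells carrying a UAS-driven beta-lactamase reporter under ER-beta control received compounds and 1nM E2 (final). After 16 hr at 37C and 2 hr substrate loading, CellTiter-Glo luminescence indicated viability.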

For experiment [9], the target named is Estrogen receptor (Homo sapiens) (UniProt P03372). Nature of the experiment: qHTS assay to identify small molecule agonists of the estrogen receptor alpha (ER-alpha) signaling pathway in the presence of an antagonist (AID 1259383). Further: top concentration of the series differs between compounds; nearly all actives have a fitted effect of over 15% in size. The procedure, abridged: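 Cells are hormone-deprived for 5 days (charcoal-stripped FBS, no phenol red), plated for 24hr, spiked with 10.0nM ICI-182,780, then dosed at 15 concentrations. After 22hr at 37C, ONE-Glo luminescence reports ERE-luciferase activity.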
Sequence of Estrogen receptor (Homo sapiens) (P03372 whole entry, looked up): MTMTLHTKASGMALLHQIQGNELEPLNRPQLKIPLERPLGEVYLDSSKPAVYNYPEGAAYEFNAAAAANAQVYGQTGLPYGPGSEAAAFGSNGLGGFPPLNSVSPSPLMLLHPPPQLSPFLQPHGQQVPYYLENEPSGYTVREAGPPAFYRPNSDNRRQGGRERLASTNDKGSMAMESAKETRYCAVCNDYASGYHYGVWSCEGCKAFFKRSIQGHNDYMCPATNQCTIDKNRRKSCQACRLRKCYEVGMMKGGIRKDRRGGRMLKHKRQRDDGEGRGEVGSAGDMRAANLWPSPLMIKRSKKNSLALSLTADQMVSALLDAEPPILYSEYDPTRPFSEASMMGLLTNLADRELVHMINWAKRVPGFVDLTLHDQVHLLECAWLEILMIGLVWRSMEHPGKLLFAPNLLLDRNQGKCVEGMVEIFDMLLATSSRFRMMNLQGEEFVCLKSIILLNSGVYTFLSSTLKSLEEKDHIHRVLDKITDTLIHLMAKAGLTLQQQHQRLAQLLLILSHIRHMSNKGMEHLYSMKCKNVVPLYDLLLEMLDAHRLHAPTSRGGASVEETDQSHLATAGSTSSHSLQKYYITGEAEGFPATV

A short description of experiment [10]: qHTS assay to identify small molecule agonists or antagonists of the thyroid stimulating hormone receptor (TSHR) signaling pathway - wild type cell line counter screen (AID 1259384). In short, it runs like this: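 Wild-type Hek293 cells, 800/well, 18 h at 37C, then compound with Ro20-1724 for 30 min RT. cAMP by HTRF (cAMP-d2/anti-cAMP cryptate), 1 h RT, fluorescence read. 15 concentrations, triplicates.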

The target of experiment [11] is Thyrotropin receptor (Homo sapiens) (UniProt P16473). In words: qHTS assay to identify small molecule antagonists of the thyroid stimulating hormone receptor (TSHR) signaling pathway (AID 1259385). Further: nearly all actives have a fitted effect of over 20% in size. The procedure, abridged:
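TSHR-HEK293 cells (800/well) plated 18 h, then compounds with Ro20-1724 and TSH at 1.5 ng/mL final, 30 min at room temperature. cAMP quantified by HTRF (cAMP-d2/anti-cAMP-cryptate, 1 h); 15 concentrations in triplicate.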

Experiment [12] in a line: qHTS assay to identify small molecule agonists of the estrogen receptor alpha (ER-alpha) signaling pathway in the presence of an antagonist - cell viability counter screen (AID 1259386; active means well fitted curve in the direction sought with a large enough effect in the repeat runs; an effect the other way counts as inactive or inconclusive;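 further: series mostly up to about 92 µM; cells exposed to compounds for 22 h at 37 °C before the viability read; nearly all actives have a fitted effect of over 30% in size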). In short, it runs like this: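 Cells are starved of estrogens for 5 days in charcoal-stripped serum, seeded for 24hr and co-treated with ICI-182,780 (10.0nM final) and test compounds. After 22hr at 37C, viability is read as CellTiter-Fluor fluorescence.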

Experiment [13] addresses Progesterone receptor (Homo sapiens) (UniProt P06401). Nature of the experiment: qHTS assay to identify small molecule agonists of the progesterone receptor (PR) signaling pathway (AID 1346784). Further: nearly all actives have a fitted effect of over 30% in size. In short, it runs like this:
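PR-UAS-bla HEK 293T cells (beta-lactamase reporter under UAS) in 2% charcoal-stripped FBS, dosed with 23 nL compound after 6 hr, incubated 16hr at 37C. LiveBLAzer B/G FRET substrate added, fluorescence read after 2 hours.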

Experiment [14] shares this target. Nature of the experiment: qHTS assay to identify small molecule antagonists of the progesterone receptor (PR) signaling pathway (AID 1346795; active means well fitted inhibition curve with a large enough effect in the signal ratio in the repeat runs, not every such curve was filed as active; the % refers to the signal ratio). In short, it runs like this: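 PR-UAS-bla HEK293T cells with beta-lactamase reporter under UAS control, in 2% charcoal-stripped FBS, treated with compounds plus 1 nM promegestone (R5020, final) for 16 hr at 37C. Read-out: FRET beta-lactamase substrate fluorescence after 2 hr at room temperature.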

Experiment [15] can be described thus: qHTS assay to identify small molecule antagonists of the progesterone receptor (PR) signaling pathway - cell viability counter screen (AID 1346798; active means well fitted curve in the direction sought with a large enough effect in the repeat runs; an effect the other way counts as inactive or inconclusive; further: series mostly up to about 92 µM; nearly all actives have a fitted effect of over 50% in size). In short, it runs like this: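 PR-UAS-bla HEK293T cells, 3,000/well in 2% charcoal-stripped FBS medium, dosed with compounds plus R5020 agonist and incubated 16 h at 37C. Viability then measured in the same wells by CellTiter-Glo luminescence after 30 min at RT.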

Experiment [16] in a line: qHTS assay to identify small molecule agonists of the progesterone receptor (PR) signaling pathway - cell viability counter screen (AID 1346799). Further: nearly all actives have a fitted effect of over 45% in size. The procedure, abridged: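 Counter screen in the PR-UAS-bla HEK293T wells (2% charcoal-stripped FBS, 16 h compound exposure at 37 C) after the bla read. CellTiter-Glo added, 30 min at room temperature, luminescence read as cell viability.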

A short description of experiment [17]: qHTS assay to identify small molecule antagonists of the TGF-beta/Smad signaling pathway - cell viability counter screen (AID 1346824; active means well fitted curve in the direction sought with a large enough effect in the repeat runs; an effect the other way counts as inactive or inconclusive; further: nearly all actives have a fitted effect of over 50% in size). The procedure, abridged: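 SBE-bla HEK 293T cells, incubated overnight, then compound plus 0.25 ng/mL TGF-beta1 (stock added) for 5 hr at 37 C. Viability was read in the same wells by CellTiter-Glo luminescence after 30 min at room temperature.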

Experiment [18] is described as follows: qHTS assay to identify small molecule agonists of the TGF-beta/Smad signaling pathway - cell viability counter screen (AID 1346829; active means well fitted curve in the direction sought with a large enough effect in the repeat runs; an effect the other way counts as inactive or inconclusive; further: top concentration of the series differs between compounds; nearly all actives have a fitted effect of over 45% in size). In short, it runs like this:
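HEK 293T SBE-bla line, 5 hr compound exposure at 37 C, multiplexed CellTiter-Glo viability read by luminescence.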

Experiment [19] can be described thus: qHTS assay to identify small molecule agonists of the TGF-beta/Smad signaling pathway (AID 1346859; active means well fitted activation curve with a large enough effect in the signal ratio in the repeat runs, not every such curve was filed as active; the % refers to the signal ratio; further: series mostly up to about 77 µM). In short, it runs like this:
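SBE-bla HEK293T cells plated overnight, then compound exposure for 5 h at 37 C. Beta-lactamase reporter read with LiveBLAzer B/G FRET substrate after 2 h at room temperature, fluorescence at 405 nm excitation, 460/530 nm emission.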

Experiment [20] deals with Thyrotropin-releasing hormone receptor (Homo sapiens) (UniProt P34981). In words: qHTS assay to identify small molecule antagonists of the thyrotropin-releasing hormone receptor (TRHR) signaling pathway (AID 1346877; active means well fitted inhibition curve with a large enough effect in the repeat runs, not every such curve was filed as active; further: series mostly up to about 51 µM). The procedure, abridged: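 Cells (TRHR-HEK293) are plated and kept 18 h at 37 °C/5% CO2. A calcium-sensitive dye is added for 2 h, compound follows for 5 min at room temperature, and TRH is then given at 1 nM final.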
Sequence of Thyrotropin-releasing hormone receptor (Homo sapiens) (P34981 whole entry, looked up): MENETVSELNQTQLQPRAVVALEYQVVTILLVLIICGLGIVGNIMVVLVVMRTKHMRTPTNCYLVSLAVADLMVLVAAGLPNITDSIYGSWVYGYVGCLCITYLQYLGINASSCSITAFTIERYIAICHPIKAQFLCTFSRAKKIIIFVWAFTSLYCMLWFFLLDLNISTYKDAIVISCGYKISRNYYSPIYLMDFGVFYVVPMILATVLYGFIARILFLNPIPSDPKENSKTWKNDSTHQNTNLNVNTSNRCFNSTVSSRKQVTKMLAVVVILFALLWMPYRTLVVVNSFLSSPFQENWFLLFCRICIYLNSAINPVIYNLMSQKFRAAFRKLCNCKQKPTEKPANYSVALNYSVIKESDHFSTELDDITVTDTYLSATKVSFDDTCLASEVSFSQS

The structures appear in SMILES notation. A number with no mark means an inactive call. Inconclusive results are not listed. Activity calls are given as the source filed them. Unless noted, the call rests on the fitted dose curve.
On the % scale 0 is the no-effect control and ±100 the full control effect.

Sequence of Estrogen receptor beta (Homo sapiens) (Q92731 whole entry, looked up): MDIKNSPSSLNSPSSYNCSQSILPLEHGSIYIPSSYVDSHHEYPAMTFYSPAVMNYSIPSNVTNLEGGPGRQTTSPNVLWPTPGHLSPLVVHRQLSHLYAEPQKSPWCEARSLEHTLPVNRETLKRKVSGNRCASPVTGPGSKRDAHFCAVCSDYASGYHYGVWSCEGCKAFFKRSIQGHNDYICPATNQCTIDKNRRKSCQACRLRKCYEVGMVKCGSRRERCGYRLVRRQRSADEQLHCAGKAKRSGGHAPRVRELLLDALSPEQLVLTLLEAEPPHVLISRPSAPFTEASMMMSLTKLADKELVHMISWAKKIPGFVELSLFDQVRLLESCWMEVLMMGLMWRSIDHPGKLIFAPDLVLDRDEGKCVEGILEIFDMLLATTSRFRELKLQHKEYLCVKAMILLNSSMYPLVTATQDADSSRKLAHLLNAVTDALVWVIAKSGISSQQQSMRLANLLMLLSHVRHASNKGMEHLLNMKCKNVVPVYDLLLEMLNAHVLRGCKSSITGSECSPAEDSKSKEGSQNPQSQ
Sequence of Thyrotropin receptor (Homo sapiens) (P16473 whole entry, looked up): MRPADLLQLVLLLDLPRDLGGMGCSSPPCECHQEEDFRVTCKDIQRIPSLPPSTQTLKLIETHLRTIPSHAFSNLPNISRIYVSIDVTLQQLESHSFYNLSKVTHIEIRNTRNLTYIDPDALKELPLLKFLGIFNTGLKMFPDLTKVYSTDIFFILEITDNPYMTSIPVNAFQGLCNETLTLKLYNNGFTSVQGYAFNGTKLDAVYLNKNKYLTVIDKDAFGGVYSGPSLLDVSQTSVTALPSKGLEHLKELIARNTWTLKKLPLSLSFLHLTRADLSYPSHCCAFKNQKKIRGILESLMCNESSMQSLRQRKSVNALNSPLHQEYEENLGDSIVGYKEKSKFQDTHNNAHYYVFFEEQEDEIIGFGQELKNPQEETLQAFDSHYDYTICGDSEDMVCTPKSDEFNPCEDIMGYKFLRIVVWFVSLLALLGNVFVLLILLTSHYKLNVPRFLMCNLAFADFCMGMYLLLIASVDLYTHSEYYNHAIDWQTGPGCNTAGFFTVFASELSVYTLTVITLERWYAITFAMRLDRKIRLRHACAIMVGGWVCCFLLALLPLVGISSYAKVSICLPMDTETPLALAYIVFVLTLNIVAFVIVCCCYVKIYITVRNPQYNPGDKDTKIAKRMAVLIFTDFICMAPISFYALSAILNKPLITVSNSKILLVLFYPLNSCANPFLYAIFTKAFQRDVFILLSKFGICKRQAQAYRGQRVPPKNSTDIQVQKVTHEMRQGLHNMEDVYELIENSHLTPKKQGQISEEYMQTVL
Sequence of Progesterone receptor (Homo sapiens) (P06401 whole entry, looked up): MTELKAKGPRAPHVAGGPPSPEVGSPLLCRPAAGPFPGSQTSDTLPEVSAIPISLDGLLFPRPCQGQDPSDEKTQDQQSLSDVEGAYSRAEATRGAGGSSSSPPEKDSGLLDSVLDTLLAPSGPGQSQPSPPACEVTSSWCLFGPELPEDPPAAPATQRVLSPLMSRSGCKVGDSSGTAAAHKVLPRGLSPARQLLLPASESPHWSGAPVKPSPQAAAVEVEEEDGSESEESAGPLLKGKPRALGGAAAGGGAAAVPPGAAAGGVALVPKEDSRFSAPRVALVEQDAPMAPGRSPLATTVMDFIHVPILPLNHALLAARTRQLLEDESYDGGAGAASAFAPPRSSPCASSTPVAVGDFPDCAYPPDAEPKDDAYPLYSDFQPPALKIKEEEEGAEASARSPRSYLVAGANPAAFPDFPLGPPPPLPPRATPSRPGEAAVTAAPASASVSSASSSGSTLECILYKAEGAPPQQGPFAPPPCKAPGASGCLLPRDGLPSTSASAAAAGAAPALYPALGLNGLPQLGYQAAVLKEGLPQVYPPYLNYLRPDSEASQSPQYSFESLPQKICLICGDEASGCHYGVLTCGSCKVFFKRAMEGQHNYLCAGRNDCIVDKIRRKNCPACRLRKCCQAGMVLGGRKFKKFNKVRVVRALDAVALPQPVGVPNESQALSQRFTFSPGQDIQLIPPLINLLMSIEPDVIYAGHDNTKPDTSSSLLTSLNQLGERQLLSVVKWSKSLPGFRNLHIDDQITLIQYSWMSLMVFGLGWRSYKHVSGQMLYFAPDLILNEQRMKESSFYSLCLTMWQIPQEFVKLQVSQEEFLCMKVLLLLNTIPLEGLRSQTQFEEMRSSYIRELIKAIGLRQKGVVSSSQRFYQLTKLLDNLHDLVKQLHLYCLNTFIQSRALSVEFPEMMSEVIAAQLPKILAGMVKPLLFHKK

Regarding `O=C(CCOCCOCCOCCOCCC(=O)Nc1c(I)cc(I)c(C(=O)O)c1I)Nc1c(I)cc(I)c(C(=O)O)c1I`, the Potency entry in experiment [1], in experiment [2], in experiment [4], in [5], in experiment [6] and in experiment [7] was “inactive” in each case. Also, the Potency result in experiment [8], in experiment [9], in experiment [11], in [13], in experiment [14] and in experiment [15] was “inactive” in each case. In addition, the Potency result in experiment [16] is “inactive”. Besides, the outcome in experiment [3], in experiment [10], in experiment [12], in experiment [17], in experiment [18] and in [19] was inactive.
On to `CCCCc1ccc2cccc(S(=O)(=O)O)c2c1`, for which the Potency entry in [1], in [2], in [4], in experiment [5], in experiment [6] and in [7] was “inactive” in each case. Further, the Potency entry in experiment [8], in experiment [9], in [11], in experiment [13], in experiment [14] and in [15] was “inactive” throughout. Besides, the Potency entry in [16] was “inactive”. Besides, the compound was classed as inactive in [3], in experiment [10], in [12], in experiment [17], in experiment [18] and in experiment [19].
Consider `CC1=CCC2C(C1)C2(C)C` (stereo unspecified), for which the Potency result in experiment [1], in [4], in experiment [5], in [6], in [7] and in experiment [8] was “inactive” each time. The Potency result in experiment [9], in [11], in experiment [13], in experiment [14] and in experiment [15] was “inactive” in each case. Further, in experiment [2], the Potency is 17.2 µM (active). In addition, the outcome in [3], in experiment [10], in experiment [18], in experiment [19] and in experiment [20] was inactive.
For the compound `NC(N)=NS(=O)(=O)c1ccc(N)cc1`, the Potency entry in experiment [1], in experiment [2], in experiment [4], in experiment [5], in experiment [6] and in experiment [7] was “inactive” each time. Further, the Potency entry in experiment [8], in experiment [9], in [11], in [13], in experiment [14] and in experiment [15] was “inactive” in each case. For the same compound, the Potency entry in [16] is “inactive”. The result in experiment [3], in experiment [10], in [17], in experiment [18] and in experiment [19] was inactive.
On to `C1CCCCCCCCCCC1`, for which the activity change in [1] is -0.649% [at 18.9 µM, active compounds read high]. Also, the figures for the activity change, negative = inhibition in [2], in [11] and in [14] were 13.4% [at 19 µM], -0.259% [at 19 µM] and 0.992% [at 18.9 µM], respectively. Also, the activation in experiment [3] is -0.402% [at 19 µM]; in experiment [9] it was -2.76% [at 19 µM]; in experiment [19] it was 1.5% [at 15.8 µM]. Also, the activity, negative = inhibition in experiment [4] was 0.969% [at 19 µM]; in experiment [20], -13.6% [at 10.5 µM]. The activity change, negative = cytotoxicity in experiment [5] is -1.18% [at 19 µM]; in experiment [6], -0.0692% [at 19 µM]; in [8], 1.11% [at 19 µM]; in [15], 8.3% [at 18.9 µM]; in experiment [16] it was 1.68% [at 19 µM]; in experiment [18], 5.27% [at 15.8 µM]. Besides, the Potency result in experiment [7] was “inactive”. Further, the cAMP activity change in experiment [10] is -4.57% [at 18.9 µM]. Besides, in experiment [17], the viability change, negative = cytotoxic is 13% [at 15.8 µM].
Turning to `O=S(=O)(O)c1ccccc1O`, the Potency entry in experiment [1], in experiment [2], in experiment [4], in [5], in experiment [6] and in experiment [7] was “inactive” each time. For the same compound, the Potency result in experiment [8], in [9], in experiment [11], in [13], in experiment [14] and in experiment [16] was “inactive” throughout. The compound was classed as inactive in experiment [3], in experiment [10], in [18] and in [19].
`O=c1[nH]c2ccccc2c(=O)n1CCCl`: the Potency result in experiment [1], in experiment [2], in experiment [4], in experiment [5], in [6] and in [7] was “inactive” each time. Besides, the Potency entry in experiment [8], in experiment [11], in experiment [13], in experiment [14], in experiment [15] and in experiment [16] was “inactive” throughout. For the same compound, the compound was classed as inactive in experiment [3], in experiment [10], in [12], in [17], in experiment [18] and in experiment [19]. The outcome in experiment [20] was inactive.
